Measured values reported in PubChem BioAssay.
“And” between values parts separate entries of the source, which are not always exact repeats. Equal values may be shown once. Records with an inconclusive call do not appear. The source made the active and inactive calls.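 Rule for the calls, unless noted: active = compounds killing one labelled cell type while sparing the other, by normalised counts and ratio limits, not self-fluorescent; inactive = the rest.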

Tests used:
[1] = EMT-state selective cytotoxicity in co-culture – imaging, PC-3E GFP, TEM4-18 mCherry, primary screen (AID 1345086); conditions: PC-3E GFP / TEM4-18 mCherry co-culture, imaging cell counts, at 1 µM; for red/green cell ratio (normalised): actives lie on both sides, counts scaled to control wells, 1 = unselective;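 for all read-outs here: cells exposed to compound for 72 h before imaging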;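 for red/green cell ratio (normalised): normalised mesenchymal count divided by normalised epithelial count so high means epithelial killing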
[2] = modulation of C. elegans fzo-1 (AID 1259413; call rule not given here;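 note: fzo-1 mutant C. elegans worms in liquid wells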); conditions: C. elegans fzo-1 modulator screen, mean read-out; stronger effect = higher value
[3] = viability loss in pontine glioma line – cell-based, SU-DIPG-XIII, MIPE4.0, CellTiter-Glo, qHTS, dose response (AID 1347061; cut-off not given, nearly all actives have AC50 up to about 37 µM;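 note: cells exposed to compound for 48 hours before readout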); conditions: CellTiter-Glo ATP luminescence
[4] = viability loss in pontine glioma line – cell-based, JHH-DIPG-1, MIPE4.0, CellTiter-Glo, qHTS, dose response (AID 1347062; cut-off not given, nearly all actives have AC50 up to about 27 µM); conditions: JHH-DIPG-1 viability, CellTiter-Glo ATP luminescence
[5] = viability loss in pontine glioma line – cell-based, SU-DIPG-XIII, MIPE5.0, CellTiter-Glo, qHTS, dose response (AID 1347064; cut-off not given, nearly all actives have AC50 up to about 23 µM); conditions: CellTiter-Glo ATP luminescence
[6] = measured here: epithelial PC-3E GFP cell survival
[7] = measured here: mesenchymal TEM4-18 mCherry cell survival

Question: With `CC1(C)OC(=O)NC1=O` as the compound, how does the red/green cell ratio (normalised) [1] read?
Answer: 1.18 (inactive)

Question: What about the normalised cell number [1, 6] of the same compound?
Answer: 1.2

Question: And the normalised cell number [1, 7]?
Answer: 1.41

Question: What does the source list for `CC(C)(C)NC(=O)[C@@H]1CN(Cc2cccnc2)CCN1C[C@@H](O)C[C@@H](Cc1ccccc1)C(=O)N[C@H]1c2ccccc2C[C@H]1O`?
Answer: mean signal [2]: 283 (inactive); AC50 [3]: 1.32 µM (active)

Question: With `Cc1c(N(C)CS(=O)(=O)O)c(=O)n(-c2ccccc2)n1C` as the compound, how does the red/green cell ratio (normalised) [1] read?
Answer: 1.09 (inactive)

Question: What about the normalised cell number [1, 6] of the same compound?
Answer: 1.23

Question: What about the normalised cell number [1, 7] of the same compound?
Answer: 1.35

Question: What does the source list for `Nc1ccc(S(=O)(=O)Nc2cnc3ccccc3n2)cc1`?
Answer: red/green cell ratio (normalised) [1]: 1.03 (inactive); normalised cell number [1, 6]: 1.09; normalised cell number [1, 7]: 1.11

Question: Which red/green cell ratio (normalised) [1] does the source give for `CN1C(C)(C)CCCC1(C)C` here?
Answer: 0.96 (inactive)

Question: And the normalised cell number [1, 6]?
Answer: 1.09

Question: And the normalised cell number [1, 7]?
Answer: 1.05

Question: Which red/green cell ratio (normalised) [1] does the source give for `CCn1cc(C(=O)O)c(=O)c2cnc(N3CCNCC3)nc21` here?
Answer: 1.01 (inactive)

Question: What about the normalised cell number [1, 6] of the same compound?
Answer: 0.76

Question: And the normalised cell number [1, 7]?
Answer: 0.77

Question: Which results are given for `CCN1CCCC(OC(=O)C(c2ccccc2)c2ccccc2)C1` (configuration not stated)?
Answer: red/green cell ratio (normalised) [1]: 1.28 (inactive); normalised cell number [1, 6]: 0.93; normalised cell number [1, 7]: 1.19

Question: With `O=c1[nH]cnc2c1ncn2[C@H]1CC[C@@H](CO)O1` as the compound, how does the mean signal [2] read?
Answer: 237 (inactive)

Question: And the outcome [3]?
Answer: inactive

Question: For `Cc1cc(=O)[nH]c(=S)[nH]1`, which red/green cell ratio (normalised) [1] is on record?
Answer: 0.93 (inactive)

Question: What about the normalised cell number [1, 6] of the same compound?
Answer: 0.99

Question: And the normalised cell number [1, 7]?
Answer: 0.92

Question: With `CC(C)c1ccc2oc3nc(N)c(C(=O)O)cc3c(=O)c2c1` as the compound, how does the mean signal [2] read?
Answer: 242 (inactive)

Question: And the outcome [3]?
Answer: inactive

Question: What about the outcome [4] of the same compound?
Answer: inactive

Question: And the outcome [5]?
Answer: inactive

Question: For `NCCCC[C@H](N[C@@H](CCc1ccccc1)C(=O)O)C(=O)N1CCC[C@H]1C(=O)O`, which red/green cell ratio (normalised) [1] is on record?
Answer: 1.65 (inactive)

Question: And the normalised cell number [1, 6]?
Answer: 0.22

Question: And the normalised cell number [1, 7]?
Answer: 0.36

Question: For `CCCCOc1cc(C(=O)NCCN(CC)CC)c2ccccc2n1`, which red/green cell ratio (normalised) [1] is on record?
Answer: 0.94 (inactive)

Question: What about the normalised cell number [1, 6] of the same compound?
Answer: 1.33

Question: What about the normalised cell number [1, 7] of the same compound?
Answer: 1.25

Question: Which red/green cell ratio (normalised) [1] does the source give for `C=Cc1c(C)c2cc3[nH]c(cc4nc(cc5nc(cc1[nH]2)C(C)=C5CCC(=O)O)C(CCC(=O)O)=C4C)c(C)c3C=C` here?
Answer: 1.18 (inactive)

Question: And the normalised cell number [1, 6]?
Answer: 0.8

Question: And the normalised cell number [1, 7]?
Answer: 0.95

Question: Which red/green cell ratio (normalised) [1] does the source give for `Cn1c(=O)c2c(ncn2CCO)n(C)c1=O` here?
Answer: 1.06 (inactive)

Question: And the normalised cell number [1, 6]?
Answer: 0.95

Question: What about the normalised cell number [1, 7] of the same compound?
Answer: 1.01

Question: For `CCn1cc(C(=O)O)c(=O)c2cnc(N3CCCC3)nc21`, which red/green cell ratio (normalised) [1] is on record?
Answer: 0.88 (inactive)

Question: And the normalised cell number [1, 6]?
Answer: 1

Question: And the normalised cell number [1, 7]?
Answer: 0.88

Question: Which results are given for `COc1ccc(C(=O)c2ccccc2O)c(O)c1`?
Answer: red/green cell ratio (normalised) [1]: 1.27 (inactive); normalised cell number [1, 6]: 1.28; normalised cell number [1, 7]: 1.63

Question: With `CCCCC1C(=O)N(c2ccccc2)N(c2ccccc2)C1=O` as the compound, how does the red/green cell ratio (normalised) [1] read?
Answer: 0.97 (inactive)

Question: And the normalised cell number [1, 6]?
Answer: 1.22

Question: What about the normalised cell number [1, 7] of the same compound?
Answer: 1.19

Question: Which red/green cell ratio (normalised) [1] does the source give for `CN1CCOC(c2ccccc2)c2ccccc2C1` (configuration not stated) here?
Answer: 1.19 (inactive)

Question: What about the normalised cell number [1, 6] of the same compound?
Answer: 0.43

Question: And the normalised cell number [1, 7]?
Answer: 0.51

Question: Which red/green cell ratio (normalised) [1] does the source give for `CN1CCN(c2cc3c(cc2F)c(=O)c(C(=O)O)cn3-c2ccc(F)cc2)CC1` here?
Answer: 1.21 (inactive) and 1.18 (inactive)

Question: And the normalised cell number [1, 6]?
Answer: 0.99 and 0.72

Question: And the normalised cell number [1, 7]?
Answer: 1.2 and 0.85

Question: With `C[N+]12CCC(CC1)C(OC(=O)C(O)(c1ccccc1)c1ccccc1)C2` (configuration not stated) as the compound, how does the red/green cell ratio (normalised) [1] read?
Answer: 1.14 (inactive)

Question: And the normalised cell number [1, 6]?
Answer: 1.17

Question: What about the normalised cell number [1, 7] of the same compound?
Answer: 1.33

Question: Which red/green cell ratio (normalised) [1] does the source give for `C[C@@H]1CN(c2c(F)c(F)c3c(=O)c(C(=O)O)cn(C4CC4)c3c2F)C[C@H](C)N1` here?
Answer: 1.1 (inactive) and 1 (inactive)

Question: What about the normalised cell number [1, 6] of the same compound?
Answer: 1.07 and 1.13

Question: What about the normalised cell number [1, 7] of the same compound?
Answer: 1.18 and 1.13

Question: With `Cc1ccccc1OCC(O)CO` (configuration not stated) as the compound, how does the red/green cell ratio (normalised) [1] read?
Answer: 1.04 (inactive)

Question: And the normalised cell number [1, 6]?
Answer: 1.05

Question: What about the normalised cell number [1, 7] of the same compound?
Answer: 1.1

Question: With `O=C(O)/C=C(\CC(=O)O)C(=O)O` as the compound, how does the red/green cell ratio (normalised) [1] read?
Answer: 1.06 (inactive)

Question: What about the normalised cell number [1, 6] of the same compound?
Answer: 1.18

Question: What about the normalised cell number [1, 7] of the same compound?
Answer: 1.25

Question: Which red/green cell ratio (normalised) [1] does the source give for `CC(NCCC(c1ccccc1)c1ccccc1)c1ccccc1` (configuration not stated) here?
Answer: 0.89 (inactive)

Question: And the normalised cell number [1, 6]?
Answer: 0.97

Question: What about the normalised cell number [1, 7] of the same compound?
Answer: 0.86

Question: Which red/green cell ratio (normalised) [1] does the source give for `CCO/C([O-])=N/c1c[n+](N2CCOCC2)no1` here?
Answer: 0.9 (inactive)

Question: And the normalised cell number [1, 6]?
Answer: 1.04

Question: And the normalised cell number [1, 7]?
Answer: 0.94

Question: Which results are given for `O=C1c2ccccc2C(=O)C1c1ccccc1`?
Answer: red/green cell ratio (normalised) [1]: 1.05 (inactive); normalised cell number [1, 6]: 1.09; normalised cell number [1, 7]: 1.15

Question: What does the source list for `CCC(=O)c1c(O)cc(O)cc1O`?
Answer: red/green cell ratio (normalised) [1]: 0.9 (inactive); normalised cell number [1, 6]: 1.06; normalised cell number [1, 7]: 0.96

Question: For `CC1CCc2cc(F)cc3c(=O)c(C(=O)O)cn1c23` (configuration not stated), which red/green cell ratio (normalised) [1] is on record?
Answer: 1.19 (inactive)

Question: And the normalised cell number [1, 6]?
Answer: 0.89

Question: What about the normalised cell number [1, 7] of the same compound?
Answer: 1.05

Question: With `Oc1cc(O)c2c(c1)O[C@H](c1ccc(O)c(O)c1)[C@H](O)C2` as the compound, how does the red/green cell ratio (normalised) [1] read?
Answer: 0.83 (inactive)

Question: What about the normalised cell number [1, 6] of the same compound?
Answer: 1.07

Question: What about the normalised cell number [1, 7] of the same compound?
Answer: 0.89

Question: With `CCN(CC)CCOC(=O)C(c1ccccc1)C1CCCCC1` (configuration not stated) as the compound, how does the red/green cell ratio (normalised) [1] read?
Answer: 0.94 (inactive)

Question: And the normalised cell number [1, 6]?
Answer: 0.95

Question: And the normalised cell number [1, 7]?
Answer: 0.89

Question: With `CCC(Cc1c(I)cc(I)c(N)c1I)C(=O)O` (configuration not stated) as the compound, how does the red/green cell ratio (normalised) [1] read?
Answer: 1.11 (inactive)

Question: And the normalised cell number [1, 6]?
Answer: 1.2

Question: And the normalised cell number [1, 7]?
Answer: 1.33

Question: Which red/green cell ratio (normalised) [1] does the source give for `CC(=O)Nc1ccc(S(=O)(=O)Nc2ccc([N+](=O)[O-])cc2)cc1` here?
Answer: 0.81 (inactive)

Question: What about the normalised cell number [1, 6] of the same compound?
Answer: 1.34

Question: What about the normalised cell number [1, 7] of the same compound?
Answer: 1.08

Question: With `O=C1C(O)=C(O)C(=O)C(O)=C1O` as the compound, how does the red/green cell ratio (normalised) [1] read?
Answer: 1.1 (inactive)

Question: What about the normalised cell number [1, 6] of the same compound?
Answer: 1.02

Question: What about the normalised cell number [1, 7] of the same compound?
Answer: 1.12

Question: Which results are given for `CN1CCC(OC(c2ccccc2)c2ccccc2)CC1`?
Answer: red/green cell ratio (normalised) [1]: 1.14 (inactive); normalised cell number [1, 6]: 1.05; normalised cell number [1, 7]: 1.2

Question: Which results are given for `Cc1c(C(N)=O)cc([N+](=O)[O-])cc1[N+](=O)[O-]`?
Answer: red/green cell ratio (normalised) [1]: 0.99 (inactive); normalised cell number [1, 6]: 0.91; normalised cell number [1, 7]: 0.9

Question: With `O=C(O)c1ccccc1C(=O)Nc1ccc(S(=O)(=O)Nc2nccs2)cc1` as the compound, how does the red/green cell ratio (normalised) [1] read?
Answer: 1 (inactive)

Question: What about the normalised cell number [1, 6] of the same compound?
Answer: 1.18

Question: And the normalised cell number [1, 7]?
Answer: 1.17
